Laboratory results taken from PubChem BioAssay (EPA / NIEHS).
Inconclusive results are not listed. Activity calls are given as the source filed them. Rule for the calls, unless noted: active = hit-call score of the fitted dose curve at least 0.9, where 1 is the maximum; inconclusive = response in the unintended direction; inactive = score below 0.9.

Legend:
[1] = Tanguay_ZF_120hpf_TR_legacy: (Legacy) Oregon State University Tanguay Lab 120 Hour Post-fertilization zebrafish Assay for Touch Response (AID 2283667)
Outline: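 Tropical 5D wild-type zebrafish embryos statically exposed to 120 hpf at 28°C, sealed and dark-covered, 0.64% DMSO final; touch response scored as present/absent by brightfield microscopy at 120 hpf. Trimethyltin chloride 5 uM positive control; dead embryos not scored.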

[2] = Tanguay_ZF_120hpf_ActivityScore_legacy: (Legacy) Oregon State University Tanguay Lab 120 Hour Post-fertilization zebrafish Assay Score for Activity (AID 2283742);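 for AC50: dechorionated Tropical 5D wild-type zebrafish embryos held singly per well; static exposure from 6 hpf until 120 hpf at 28 °C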
Outline: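 Dechorionated Tropical 5D embryos, one per well from 6 hpf, statically exposed to 120 hpf at 28 °C in 0.64% DMSO. Mortality and malformations scored binary by brightfield microscopy; activity score combines 18 endpoints, fitted positively versus DMSO.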

[3] = CEETOX_H295R_MTT_cell_viability: Viability Assessment in the CeeTox HT-H295R MTT Assay (AID 2283718; active = hit-call score of the fitted dose curve at least 0.9, where 1 is the maximum; inactive = score below 0.9;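 for AC50: curve fitted both ways so AC50 may mark viability loss or gain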)
Outline: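 Human H295R adrenal cells, prestimulated 48 h with 10 uM forskolin, were exposed 48 h to chemicals in 0.1% DMSO. Viability was measured in the same wells by MTT (0.5 mg/ml, 4 h, 37 C), absorbance 570/650 nm, as percent of controls.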

[4] = STM_H9_OrnithineISnorm_perc: Stemina devTOX quickPredict H9 human embryonic stem cell (hESC)-based Assay for Ornithine (ORN) Metabolite Biomarker, Normalized (AID 2283712; active = hit-call score of the fitted dose curve at least 0.9, where 1 is the maximum; inactive = score below 0.9;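 note: ornithine released into spent medium during last day measured by mass spectrometry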)
Outline: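 Undifferentiated pluripotent H9 hESCs were exposed to compound for 72h, with media and compound replaced every 24h. Ornithine in final 24-h conditioned media was measured by UPLC-HRMS, normalized to 13C-labeled spike-in standard and to median 0.1% DMSO control.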

[5] = STM_H9_CystineISnorm_perc: Stemina devTOX quickPredict H9 human embryonic stem cell (hESC)-based Assay for Cystine (CYSS) Metabolite Biomarker, Normalized (AID 2283713; active = hit-call score of the fitted dose curve at least 0.9, where 1 is the maximum; inactive = score below 0.9)
Outline: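 Undifferentiated H9 hESCs were exposed to compound for 72h, with medium and compound replaced every 24h. Final-24h conditioned medium was deproteinized and analyzed by UPLC-HRMS. Cystine EIC area was normalized to spiked C13 standard and 0.1% DMSO median.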

[6] = ArunA_CellTiter_hNC: Viability Assessment in the ArunA Biomedical's Oris Neural Crest (hNC) Cell Migration Assay (AID 2283752)
Outline: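 Human H9-derived neural crest stem cells were plated at 60,000 per well on Matrigel in growth medium with LIF and bFGF, incubated 16 h at 37C, then exposed to chemical for 72 h. Viability was read with CellTiter Aqueous One as loss of signal versus DMSO.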

[7] = STM_H9_OrnCyssISnorm_ratio: Stemina devTOX quickPredict H9 human embryonic stem cell (hESC)-based Assay for Ornithine (ORN):Cystine (CYSS) Ratio (AID 2283714)
Outline: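 Undifferentiated H9 hESCs exposed 72 h, media and compound replaced every 24 h; final 24-h conditioned media deproteinized and analysed by UPLC-HRMS against C13 spike-ins. Value is the internal-standard-normalized ORN/CYSS ratio versus 0.1% DMSO.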

[8] = system: Thyroperoxidase (TPO), gene 445522; assay: CCTE_Simmons_GUA_TPO: CCTE's Guaiacol Assay for Thyroperoxidase (TPO) Inhibition, Simmons Lab (AID 2283750)
Outline: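 Porcine thyroid microsomes (25 ug) in 200mM potassium phosphate, preincubated 30 s at 37C with compound (8 concentrations, 5 nM–87.5 uM) and 35mM guaiacol; 1mM H2O2 starts reaction. Absorbance change at 450nm over first 80 s; loss of signal versus DMSO, three replicates.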

SMILES: O=C1O[C@H]([C@H](O)CO)C(O)=C1O
- outcome [1]: inactive
- outcome [2]: inactive

SMILES: Cc1c(C)c2c(c(C)c1O)CCC(C)(COc1ccc(CC3SC(=O)NC3=O)cc1)O2 (stereo unspecified)
- outcome [1]: inactive
- AC50 [3]: 0.0321 µM (active)
- outcome [2]: inactive

SMILES: C/C=C/C=C/C(=O)O
- outcome [1]: inactive
- outcome [2]: inactive

SMILES: Oc1ccccc1O
- outcome [1]: inactive
- outcome [3]: inactive
- outcome [2]: inactive

SMILES: Cn1cnc2c1c(=O)[nH]c(=O)n2C
- outcome [1]: inactive
- outcome [2]: inactive

SMILES: c1ccc2occc2c1
- outcome [1]: inactive
- outcome [2]: inactive

SMILES: S=c1[nH]c2ccccc2s1
- AC50 [1]: 12.3 µM (active)
- outcome [3]: inactive

SMILES: CC1(C)C(=O)NC(=O)N1CO
- outcome [1]: inactive
- outcome [2]: inactive

SMILES: CN(C)C(=O)NC1(c2ccccc2)CCN(CCC[C@]2(c3ccc(Cl)c(Cl)c3)CCCN(C(=O)c3ccccc3)C2)CC1
- outcome [1]: inactive
- outcome [3]: inactive
- outcome [2]: inactive

SMILES: C=CCCCCCCCCCCCC
- outcome [1]: inactive
- outcome [2]: inactive

SMILES: CO[C@@H]1COCC[C@@H]1N[C@@H]1CC[C@@](C(=O)N2CCc3ncc(C(F)(F)F)cc3C2)(C(C)C)C1
- outcome [1]: inactive
- outcome [2]: inactive

SMILES: Oc1ccc(O)cc1
- outcome [1]: inactive
- outcome [3]: inactive
- AC50 [2]: 2.69 µM (active)

SMILES: COc1ccc(OC(F)(F)F)cc1CN[C@H]1CCCN[C@H]1c1ccccc1
- outcome [1]: inactive
- AC50 [2]: 17.9 µM (active)

SMILES: O=C1CCCCC1
- outcome [1]: inactive
- outcome [2]: inactive

SMILES: CCOCCOCCO
- outcome [1]: inactive
- outcome [2]: inactive

SMILES: CC(=O)O[C@]1(C(C)=O)CC[C@H]2[C@@H]3C=C(Cl)C4=CC(=O)[C@@H]5C[C@@H]5[C@]4(C)[C@H]3CC[C@@]21C
- outcome [1]: inactive
- outcome [3]: inactive
- outcome [2]: inactive

SMILES: COC(=O)[C@H]1[C@H]2C[C@@H]3c4[nH]c5cc(OC)ccc5c4CCN3C[C@H]2C[C@@H](OC(=O)c2cc(OC)c(OC)c(OC)c2)[C@@H]1OC
- outcome [1]: inactive
- outcome [4]: inactive
- outcome [2]: inactive

SMILES: CCCCCCCCCCCCCCCCO
- outcome [1]: inactive
- outcome [4]: inactive
- outcome [5]: inactive
- outcome [2]: inactive

SMILES: CS(=O)(=O)c1ccc([C@@H](C[C@H]2CCC(=O)C2)C(=O)Nc2cnccn2)cc1Cl
- outcome [1]: inactive
- outcome [2]: inactive

SMILES: COC(=O)CCCC(=O)OC
- outcome [1]: inactive
- outcome [2]: inactive

SMILES: NC=O
- outcome [1]: inactive
- outcome [2]: inactive

SMILES: CSc1ccc(Oc2ccc(S(N)(=O)=O)cc2CN(C)C)cc1C
- AC50 [1]: 50.9 µM (active)
- AC50 [2]: 22.8 µM (active)

SMILES: O=C(O)CC(O)(CC(=O)O)C(=O)O
- outcome [1]: inactive
- outcome [2]: inactive

SMILES: COc1ccc(C(=O)Nc2nc3ccccc3c(NCc3ccccc3)c2C#N)cc1
- outcome [1]: inactive
- AC50 [3]: 0.909 µM (active)
- outcome [2]: inactive

SMILES: CC(C)(C)c1ccccc1
- outcome [1]: inactive
- AC50 [2]: 24.6 µM (active)

SMILES: OCC(O)CO
- outcome [1]: inactive
- outcome [2]: inactive

SMILES: Cc1ccc(-c2cc(C(F)(F)F)nn2-c2ccc(S(N)(=O)=O)cc2)cc1
- outcome [1]: inactive
- outcome [4]: inactive
- outcome [5]: inactive
- outcome [2]: inactive
- AC50 [6]: 70.4 µM (active)

SMILES: CC(C)(O)c1ccc(CNC(=O)c2cccnc2Oc2ccc(F)cc2)cc1
- outcome [1]: inactive
- outcome [3]: inactive
- outcome [2]: inactive

SMILES: NCCOCCOCCN
- outcome [2]: inactive

SMILES: Cc1cc(SC2=C(O)C[C@@](CCc3ccc(N)cc3)(C(C)C)OC2=O)c(C(C)(C)C)cc1CO
- outcome [1]: inactive
- outcome [2]: inactive

SMILES: CC(C)COC(=O)CCCCC(=O)OCC(C)C
- outcome [2]: inactive

SMILES: O=C(O)c1[nH]n(-c2ccc(S(=O)(=O)O)cc2)c(=O)c1N=Nc1ccc(S(=O)(=O)O)cc1
- outcome [1]: inactive
- outcome [2]: inactive

SMILES: CCN(CC)CCOc1ccc(C(=C(Cl)c2ccccc2)c2ccccc2)cc1
- AC50 [4]: 6.22 µM (active)
- AC50 [5]: 1.17 µM (active)
- AC50 [7]: 2.53 µM (active)
- outcome [3]: inactive
- AC50 [2]: 37.8 µM (active)

SMILES: O=C(NS(=O)(=O)/C=C/c1cccs1)c1ccc(F)cc1Br
- outcome [1]: inactive
- outcome [2]: inactive

SMILES: CCCCCCC(C=O)=Cc1ccccc1
- outcome [1]: inactive
- outcome [2]: inactive

SMILES: NC1CCCCC1
- outcome [1]: inactive
- outcome [2]: inactive

SMILES: O=C(O)c1cccnc1
- outcome [4]: inactive
- outcome [5]: inactive
- outcome [7]: inactive
- outcome [2]: inactive

SMILES: CCc1nc(N)nc(N)c1-c1ccc(Cl)cc1
- AC50 [4]: 30.7 µM (active)
- AC50 [5]: 30.6 µM (active)
- AC50 [7]: 31.1 µM (active)
- outcome [2]: inactive

SMILES: O=[Si]=O
- outcome [1]: inactive
- outcome [2]: inactive

SMILES: CCCCc1nc2cccnc2n1Cc1ccc(-c2ccccc2-c2nnn[nH]2)cc1
- outcome [3]: inactive
- outcome [2]: inactive

SMILES: O=C1c2c(O)cccc2Cc2cccc(O)c21
- outcome [3]: inactive
- outcome [2]: inactive

SMILES: OCC(CO)n1cnc(-c2ccc(F)cc2)c1-c1ccnc(Oc2ccccc2)n1
- outcome [1]: inactive
- outcome [2]: inactive

SMILES: CC(C)NCC(O)c1ccc(O)c(O)c1 (stereo unspecified)
- outcome [1]: inactive
- outcome [2]: inactive
- AC50 [8]: 7.79 µM (active)

SMILES: CN(C)CCCN(C)CCCN(C)C
- outcome [1]: inactive
- outcome [2]: inactive

SMILES: CC(N)=O
- outcome [1]: inactive
- outcome [2]: inactive

SMILES: C#CC(O)C(CC)CCCC (stereo unspecified)
- outcome [1]: inactive
- outcome [2]: inactive
